# Results filed as inconclusive are left out. Unmarked numbers belong to inactive results. The source made the active and inactive calls. Calls follow the shape of the dose curve; as a rule, active = well fitted inhibition curve with a large enough effect; inconclusive = small, poorly fitted or top-dose-only effect; inactive = no such curve, though single readings can be large or run the other way.
# Test: Confirmation assay for measurement of the activity of small molecule inhibitors on Zika virus induced Caspase-3 activity in human astrocytoma cells
# Settings: SNB-19 ZIKV-induced caspase-3/7, luminescence, 6 h; series mostly up to 46.1 µM; activity change, negative = inhibition: at the top concentration
# Text: National Center for Advancing Translational Sciences [NCATS] Johns Hopkins University School of Medicine Florida State University Assay Overview: Increase in the Caspase-3 activity indicates an activation of apoptosis cell death pathway caused by Zika virus infection in certain types of neuronal cells including human neural progenitor cells (hNPCs), astrocytes, and astrocytoma cell line (SNB-19). This cell-based caspase-3 activity assay measures the increased caspase-3 activity in the astrocytoma cell line (SNB-19) after a 6-hour Zika virus infection with a luminescence readout. A decrease in the luminescence signal in this assay by small molecule treatment indicates an inhibitory effect of that small molecule on the Zika virus induced caspase-3 activity that may correlate with its effect on reduction of Zika virus caused cell death.
# Assay Protocol Summary: The medium for SNB-19 cells is composed of RPMI 1640 (ATCC, Cat.# 30-2001), 10% fetal bovine serum (FBS) (GE healthcare Life Sciences, Cat.# SH30071.03), and 1% Pen/Strep (Gibco, Cat.# 15140-122). A Caspase-Glo 3/7 assay kit (catalog number G8092; Promega, Madison, WI) was used to detect caspase-3 activity induced by Zika virus infection in human cells. The reagent mixture was reconstituted as described in the protocol from the manufacturer. Polystyrene tissue culture treated and PDL coated white plates were obtained from Greiner Bio-One (Monroe, NC). Cells were seeded in 384- or 1536-well assay plates and cultured at 37 C with 5% CO2 for 16 to 20 hours. The typical cell seeding density in the 1536-well plate assay is 250 cells/well in 3ul medium for SNB-19 cells in tissue culture treated plates. Compounds were added to cells and incubated for one hour before addition of ZIKV solution to cells (2 FFU/cell). After incubation at 37 C with 5% CO2 for 6 hours, the reagent mixture of Caspase-Glo 3/7 assay kit was added to each well, followed by incubation at room temperature for 30 minutes. The luminescence intensity of the assay plates was measured using a ViewLux plate reader (PerkinElmer). Data were normalized by using the cell-containing wells without ZIKV as a negative control (0% induction of caspase 3/7 activity) and wells containing ZIKV infected cells (Caspase-3 activity induced) as a positive control (100% induction of caspase 3 activity). The percentage inhibitions of the increased Caspase-3 activity by small molecule inhibitors were then calculated.
SMILES,Potency,"activity change, negative = inhibition"
O=C(Nc1ccc(Br)cc1)c1cc(Br)cc(Br)c1O,6.9 µM (active),
O=C1C=CC[C@@H]2[C@H]3CCCN4CCC[C@@H](CN12)[C@@H]34,,18.5%
CC(O)CN1CCN(CC(=O)[O-])CCN(CC(=O)[O-])CCN(CC(=O)[O-])CC1.[Gd+3] (centres undefined),,11.9%
CC(C)[N+](C)(CCC(C(N)=O)(c1ccccc1)c1ccccc1)C(C)C,,1.37%
O=c1c2ccccc2[se]n1-c1ccccc1,17.3 µM (active),
COP(=S)(OC)SCN1C(=O)c2ccccc2C1=O,,-5.52%
O=C1CCC[C@@H]2[C@H]3CCCN4CCC[C@@H](CN12)[C@@H]34,,1.01%
Cc1ccc([N+](=O)[O-])[c]2c1[O][Hg]2,10.9 µM (active),
CC(C)[C@H]1C(=O)N[C@H](CO)Cc2c[nH]c3cccc(c23)N1C,,2.51%
S=C(SSC(=S)N1CCCCC1)N1CCCCC1,,-16.3%
CC(C)N[C@@H]1CCn2c(=O)[nH]c3cccc(c32)[C@@H]1O,,-1.27%
COC1(CS(=O)c2ccccc2)CCN(CCc2c[nH]c3ccc(F)cc23)CC1 (centres undefined),,12.7%
O=S(=O)(CC1CS1)c1ccc(Oc2ccccc2)cc1 (centres undefined),,-24.8%
Oc1ccc([C@H]2CNCc3c2ccc(O)c3O)cc1O,,9.68%

# From PubChem BioAssay AID1224853 (National Center for Advancing Translational Sciences (NCATS), 2016)
